Here are results for 39 compounds from PubChem BioAssay (Tox21).

Results filed as inconclusive are left out. Entries that show only a call come without a potency. Unmarked numbers belong to inactive results. The source made the active and inactive calls. Unless noted, calls come from the whole dose curve; as a rule, active = well fitted cell-killing curve with a large enough effect in the repeat runs; inconclusive = weak or mixed curves; inactive = flat fitted curve, though single readings scatter.

One assay can be described thus: qHTS assay to identify small molecule agonists of the progesterone receptor (PR) signaling pathway - cell viability counter screen (AID 1346799; calls by dose curve; note: nearly all actives have a fitted effect of over 45% in size). The conditions noted are these: PR-UAS-bla HEK293T viability, CellTiter-Glo luminescence, 16 h; series mostly up to 92.4 µM. The procedure, abridged:
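Cells (PR-UAS-bla HEK293T) are plated at 3,000/well in 2% charcoal-stripped FBS medium, rested 6 hr, dosed and incubated 16 hr at 37C. CellTiter-Glo is then added and luminescence measured after 30 min at room temperature.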
In general terms: In qHTS, concentration-response curves come from the screen itself.
In the case of `CN1C(=O)CC(C)(c2ccccc2)C1=O` (stereo not given), the Potency result was “inactive”.
As to `CC(=O)Nc1ccccc1C`, the Potency result was “inactive”.
Turning to `CCCCC(CC)COC(=O)COc1ccc(Cl)cc1C` (stereo not given), the Potency result was “inactive”.
`COc1ccc(CCC(=O)c2c(O)cc(O[C@@H]3O[C@H](CO)[C@@H](O)[C@H](O)[C@H]3O[C@@H]3O[C@@H](C)[C@H](O)[C@@H](O)[C@H]3O)cc2O)cc1O`: the Potency entry was “inactive”.
As to `Cc1cc(OI)c(C(C)C)cc1-c1cc(C(C)C)c(OI)cc1C`, the Potency result was “inactive”.
In the case of `CCCOCCOCCO`, the Potency result is “inactive”.
`CC(=O)Nc1ccc(N)cc1`: the Potency entry is “inactive”.
The same measure, in the same setting: for `CC1=C(C=O)C(C)(C)CCC1` the value was “inactive”.
Consider `C=CCCCCCCCCCCCCCCCC`, for which the activity change, negative = cytotoxicity is 14.5% [at 8.39 µM].
The same measure, in the same setting: the figure for `[O]=[Bi]` is 0% [at 8.39 µM].
Consider `CN1Cc2cc(C(=O)N3CCC(C4CCNCC4)CC3)ccc2N[C@@H](CC(=O)O)C1=O`, for which the Potency result is “inactive”.
Turning to `Cc1ccccc1N1C(=O)c2cc(S(N)(=O)=O)c(Cl)cc2NC1C` (stereo not given), the Potency result was “inactive”.
`CC(CCO)CCc1ccccc1` (stereo not given): the Potency entry was “inactive”.
With `O=C(O)c1snc(Cl)c1Cl`, the Potency result was “inactive”.
Consider `Cc1nc2ccccc2s1`, for which the Potency result is “inactive”.
Consider `C=CC(=O)NCOCC(C)C`, for which the Potency entry is “inactive”.
On to `CCn1cc(C(=O)O)c(=O)c2cc(F)c(N3CCNCC3)nc21`, for which the Potency entry is “inactive”.
Same read-out and setting: for `NC(=O)Nc1ccc(Cl)cc1` the value was “inactive”; for `Cc1ccnc2ccccc12`, “inactive”.
For the compound `CN1CCN(c2c(F)cc3c(=O)c(C(=O)O)cn4c3c2OCN4C)CC1`, the activity change, negative = cytotoxicity was 0.954% [at 19 µM].
Regarding `NCC1CCCC(CN)C1` (stereo not given), the Potency entry is “inactive”.
Regarding `CCC(=O)OC/C=C/c1ccccc1`, the Potency result is “inactive”.
Same read-out and setting: the entry for `CCCCCCCCCOC(C)=O` is “inactive”.
As to `O=C(CCCCCCCCC#CI)Oc1ccccc1`, the Potency result is “inactive”.
Still for that read-out and setting: the entry for `CO[C@H]1O[C@H](CO)[C@@H](O)[C@H](O)[C@H]1O` is “inactive”; for `O=S1OCCO1` it is “inactive”.
The same measure, in the same setting: the entry for `O=C(O)C(Cc1cc(I)c(O)c(I)c1)c1ccccc1` (stereo not given) is “inactive”; for `CC(CCc1ccc2c(c1)OCO2)NN` (stereo not given) it is “inactive”; for `CCCCCCOC(=O)C(C)C` it is “inactive”.
On to `CCCC(=O)O[C@]1(C(=O)COC(=O)CC)CC[C@H]2[C@@H]3CCC4=CC(=O)CC[C@]4(C)[C@H]3[C@@H](O)C[C@@]21C`, for which the activity change, negative = cytotoxicity is 17.2% [at 19 µM].
With `CCOCCn1c(C2CCN(CCc3ccc(C(C)(C)C(=O)O)cc3)CC2)nc2ccccc21`, the Potency result is “inactive”.
On to `CCCCOC(=O)CCS`, for which the Potency result was “inactive”.
As to `CCCOC(=O)c1ccc(N)cc1`, the Potency entry is “inactive”.
With `CC1(C)C(=O)N(Br)C(=O)N1Cl`, the Potency entry is “inactive”.
For `Cc1cc(O)c(C(C)C)cc1Cl`, the Potency entry is “inactive”.
`CCOC(=O)/C=C/C(=O)O`: the Potency result is “inactive”.
Consider `O=C(O)c1cccc(O)c1`, for which the Potency result is “inactive”.

A further assay in a line: qHTS assay to identify small molecule antagonists of the TGF-beta/Smad signaling pathway - cell viability counter screen (AID 1346824). Note: nearly all actives have a fitted effect of over 50% in size. The conditions noted are these: SBE-bla HEK293T viability, CellTiter-Glo luminescence; series mostly up to 76.8 µM. The procedure, abridged:
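SBE-bla HEK 293T cells were plated overnight at 37 C, then given compounds in DMSO plus TGF-beta1 (added as 0.25 ng/mL solution) for 5 hr. After the bla read, CellTiter-Glo was added to the same wells and luminescence read after 30 min at room temperature.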
As to `CN1C(=O)CC(C)(c2ccccc2)C1=O` (stereo not given), the compound was classed as inactive.
As to `CC(=O)Nc1ccccc1C`, the result was inactive.
With `CCCCC(CC)COC(=O)COc1ccc(Cl)cc1C` (stereo not given), the call was inactive.
The same measure, in the same setting: for `COc1ccc(CCC(=O)c2c(O)cc(O[C@@H]3O[C@H](CO)[C@@H](O)[C@H](O)[C@H]3O[C@@H]3O[C@@H](C)[C@H](O)[C@@H](O)[C@H]3O)cc2O)cc1O` the value was “inactive”.
In the case of `Cc1cc(OI)c(C(C)C)cc1-c1cc(C(C)C)c(OI)cc1C`, the compound was called inactive.
`CCCOCCOCCO`: the compound was classed as inactive.
With `CC(=O)Nc1ccc(N)cc1`, the result was inactive.
The same measure, in the same setting: for `CC1=C(C=O)C(C)(C)CCC1` the value was “inactive”.
`C=CCCCCCCCCCCCCCCCC`: the viability change, negative = cytotoxic is 2.26% [at 6.97 µM].
Take `[O]=[Bi]`: the viability change, negative = cytotoxic is -10.5% [at 6.97 µM].
Take `CN1Cc2cc(C(=O)N3CCC(C4CCNCC4)CC3)ccc2N[C@@H](CC(=O)O)C1=O`: the outcome was inactive.
`Cc1ccccc1N1C(=O)c2cc(S(N)(=O)=O)c(Cl)cc2NC1C` (stereo not given): the outcome was inactive.
As to `CC(CCO)CCc1ccccc1` (stereo not given), the result was inactive.
As to `O=C(O)c1snc(Cl)c1Cl`, the call was inactive.
Turning to `Cc1nc2ccccc2s1`, the compound was called inactive.
For `C=CC(=O)NCOCC(C)C`, the result was inactive.
Turning to `CCn1cc(C(=O)O)c(=O)c2cc(F)c(N3CCNCC3)nc21`, the call was inactive.
`NC(=O)Nc1ccc(Cl)cc1`: the compound was classed as inactive.
Regarding `Cc1ccnc2ccccc12`, the compound was called inactive.
For `CN1CCN(c2c(F)cc3c(=O)c(C(=O)O)cn4c3c2OCN4C)CC1`, the viability change, negative = cytotoxic was 1.7% [at 15.8 µM].
Consider `NCC1CCCC(CN)C1` (stereo not given), for which the call was inactive.
`CCC(=O)OC/C=C/c1ccccc1`: the call was inactive.
Still for that read-out and setting: the entry for `CCCCCCCCCOC(C)=O` is “inactive”.
On to `O=C(CCCCCCCCC#CI)Oc1ccccc1`, for which the compound was classed as inactive.
On the same count and under the same terms, the entry for `CO[C@H]1O[C@H](CO)[C@@H](O)[C@H](O)[C@H]1O` is “inactive”.
For the compound `O=S1OCCO1`, the result was inactive.
For the compound `O=C(O)C(Cc1cc(I)c(O)c(I)c1)c1ccccc1` (stereo not given), the call was inactive.
For the compound `CC(CCc1ccc2c(c1)OCO2)NN` (stereo not given), the compound was classed as inactive.
On the same count and under the same terms, the entry for `CC(=O)OCC(=O)[C@@]12OC(C)(C)O[C@@H]1C[C@H]1[C@@H]3C[C@H](F)C4=CC(=O)C=C[C@]4(C)[C@@]3(F)[C@@H](O)C[C@@]12C` is “inactive”; for `CC1CC(O)CC(C)(C)C1` (stereo not given) it is “inactive”; for `CCCCCCOC(=O)C(C)C` it is “inactive”.
For `CCCC(=O)O[C@]1(C(=O)COC(=O)CC)CC[C@H]2[C@@H]3CCC4=CC(=O)CC[C@]4(C)[C@H]3[C@@H](O)C[C@@]21C`, the viability change, negative = cytotoxic is -0.584% [at 15.8 µM].
With `CCOCCn1c(C2CCN(CCc3ccc(C(C)(C)C(=O)O)cc3)CC2)nc2ccccc21`, the outcome was inactive.
On to `CCCOC(=O)c1ccc(N)cc1`, for which the compound was called inactive.
Take `CC1(C)C(=O)N(Br)C(=O)N1Cl`: the compound was called inactive.
As to `Cc1cc(O)c(C(C)C)cc1Cl`, the compound was classed as inactive.
The same measure, in the same setting: the entry for `CCOC(=O)/C=C/C(=O)O` is “inactive”; for `O=C(O)c1cccc(O)c1` it is “inactive”.
